From ChEMBL document CHEMBL3433997, “St. Jude Leishmania screening dataset” (2016) come the findings set out here.

Holding throughout (format): functional
The target in assay [1] is Solute carrier family 2, facilitated glucose transporter member 1 (Homo sapiens) (UniProt P11166). As to the kind of experiment: ST_JUDE_LEISH: Cytotoxicity at 2uM final concentration against transgenic Leishmania Mexicana promastigotes LmGLUT1 that are glucose transport deficient and complemented with the human glucose transporter GLUT1. Activity is measured by DNA content using SYBR green in vitro.
Chain of Solute carrier family 2, facilitated glucose transporter member 1 (Homo sapiens) (P11166 whole entry): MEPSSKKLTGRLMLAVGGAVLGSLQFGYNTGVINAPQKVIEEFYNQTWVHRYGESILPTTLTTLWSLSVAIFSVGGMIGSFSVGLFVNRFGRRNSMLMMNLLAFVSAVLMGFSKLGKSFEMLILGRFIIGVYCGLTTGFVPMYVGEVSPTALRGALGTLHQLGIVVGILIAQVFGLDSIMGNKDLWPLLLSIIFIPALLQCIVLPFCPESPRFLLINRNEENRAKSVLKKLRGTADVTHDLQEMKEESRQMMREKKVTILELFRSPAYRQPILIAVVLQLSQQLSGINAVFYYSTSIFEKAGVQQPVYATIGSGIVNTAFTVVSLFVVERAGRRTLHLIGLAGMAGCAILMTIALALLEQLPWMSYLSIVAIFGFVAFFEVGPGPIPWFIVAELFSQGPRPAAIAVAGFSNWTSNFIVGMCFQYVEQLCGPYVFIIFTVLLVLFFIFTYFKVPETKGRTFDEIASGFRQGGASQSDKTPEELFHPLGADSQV

Assay [2] deals with Hexose transporter 1 (Plasmodium falciparum) (UniProt O97467). Briefly: ST_JUDE_LEISH: Cytotoxicity at 2uM final concentration against transgenic Leishmania Mexicana promastigotes LmPfHT that are glucose transport deficient and complemented with the Plasmodium falciparum hexose transporter. Activity is measured by DNA content using SYBR green in vitro.
Assay [3] deals with Glucose transporter (Leishmania mexicana) (UniProt O61059). Briefly: ST_JUDE_LEISH: Cytotoxicity at 2uM final concentration against transgenic Leishmania Mexicana promastigotes LmGT2 that are glucose transport deficient and complemented with the L. Mexicana glucose transporter 2. Activity is measured by DNA content using SYBR green in vitro.

As to `O=C(Nc1ccc2c(c1)CCNCC2)c1ccc(-c2ccc(Cl)cc2)cc1`, the inhibition in assay [1] was 58.3%; in assay [2], 104%; in assay [3], 109%.

Consider `CC(=O)Nc1cc(C(=O)Nc2cccc(-c3cccc(-c4nc5cccc(C)c5[nH]4)c3)c2)ccc1C`, for which the results for the inhibition in assay [1], in assay [2] and in assay [3] were 2.89%, 2.86% and 1.31%, respectively.

For `Fc1ccc2[nH]c(-c3cccc(-c4cccc(CN5CCN(c6cnccn6)CC5)c4)c3)nc2c1`, the inhibition came out at 7.08% in assay [1], 5.74% in assay [2] and 4.27% in assay [3].

For the molecule `NCCNc1ccc([N+](=O)[O-])cc1C(=O)Nc1cccc(Cl)c1`, the inhibition was 2.71% in assay [1], 4.41% in assay [2] and 2.22% in assay [3].

Consider `CCCCCCCN(Cc1ccc(OC(C)(C)C(=O)OCC)cc1)C(=O)Nc1ccc(Cl)cc1OCC`, for which the inhibition in assay [1] was 3.65%; in assay [2] it was 0.95%; in assay [3] it was 3.11%.

Regarding `OC(CN1CCN(C2CCCCC2)CC1)Cn1c2ccccc2c2cc(Br)ccc21` (configuration not stated), the inhibition came out at 1.23% in assay [1], 0.82% in assay [2] and 0.47% in assay [3].

On to `Cc1cnc(NC(=O)c2cn(-c3ccccc3)nc2-c2cccs2)s1`, for which the figures for the inhibition in assay [1], in assay [2] and in assay [3] were 14.6%, 13.2% and 13.9%, respectively.

As to `CCN(c1ccccc1)S(=O)(=O)c1ccc(OC)c(NC(=O)c2cccc(C(F)(F)F)c2)c1`, the inhibition in assay [1] came out at 10.4%; in assay [2], 7.45%; in assay [3] it was 7.82%.

On to `CCCCN(CCCC)CCCCNc1c2ccccc2nc2ccccc12`, for which the inhibition was 26% in assay [1], 31.3% in assay [2] and 12.3% in assay [3].

For `COc1cccc2c(N/N=C/c3cccc([N+](=O)[O-])c3)ccnc12`, the results for the inhibition in assay [1], in assay [2] and in assay [3] were 13.4%, 10.8% and 8.14%, respectively.

`O=C(Nc1ccc(C(F)(F)F)cc1)NC1CCN(c2ccnc3ccccc23)C1` (configuration not stated): the inhibition in assay [1] turned out to be 8.02%; in assay [2] it was 7.55%; in assay [3], 7.55%.

On to `CN1CCC(Oc2ccc(NC(=O)c3ccc4c(=O)n(Cc5ccccc5)cnc4c3)cc2Cl)CC1`, for which the inhibition in assay [1] was determined as 32.8%; in assay [2] it was 57.4%; in assay [3], 8.76%.

In the case of `COc1ccc2[nH]ccc(=NN=Cc3cccc(Cl)c3)c2c1`, the inhibition in assay [1] was found to be 15.1%; in assay [2] it was 14.8%; in assay [3] it was 11.7%.

`CS(=O)(=O)CCNCc1cccc(-c2cc3nccc(Nc4ccc(Oc5ccccc5)cc4)c3cc2Cl)c1`: the results for the inhibition in assay [1], in assay [2] and in assay [3] were -1.75%, 0.05% and -0.97%, respectively.

On to `COC(=O)c1cccc(CNCc2ccc(-c3cccc(-c4nc5ccccc5[nH]4)c3)cc2)c1`, for which the inhibition in assay [1] is -2.56%; in assay [2] it was -1.88%; in assay [3] it was 0%.

For `Cc1cc(Nc2ncc3c(n2)N(C2CCC2)CC3)ccc1N1CCN(C)CC1`, the inhibition in assay [1] amounted to 0.65%; in assay [2], 1.15%; in assay [3], 1.26%.

For `CC[C@H](C)CNC(=O)c1ccnc(-c2cccc(CN3CCC(N4CCCC4)CC3)c2)c1`, the figures for the inhibition in assay [1], in assay [2] and in assay [3] were 0.78%, -0.95% and 0.7%, respectively.

Consider `Cn1cnc(CCNC(=O)c2ccc(-c3cccc(-c4nc5cc(F)ccc5[nH]4)c3)cc2)c1`, for which the inhibition in assay [1] amounted to 2.97%; in assay [2], 1.64%; in assay [3], 0.52%.

For the molecule `CCCc1ccc(Cc2cnc3nc(N)nc(N)c3c2C)cc1`, the inhibition came to 39.1% in assay [1], 53.8% in assay [2] and 40% in assay [3].

Regarding `CNCCNCc1cccc(-c2ccc(-c3nc4cccc(C)c4[nH]3)s2)c1`, the inhibition in assay [1] is -0.6%; in assay [2], 0.01%; in assay [3], -0.03%.

On to `COc1ccc(CN2CCC2=O)c(OC)c1`, for which the inhibition was determined as 4.12% in assay [1], 3.17% in assay [2] and 3.38% in assay [3].

As to `Cc1ccc(NC(=O)Nc2ccc(Cl)c(C(F)(F)F)c2)cc1-c1ccc(C(=O)Nc2ccncc2)cc1`, the inhibition in assay [1] amounted to 3.55%; in assay [2] it was 2.27%; in assay [3] it was 3.98%.

Consider `O=C(Nc1ccc2c(c1)CCNCC2)Nc1ccc2ccccc2c1`, for which the inhibition in assay [1] came to 11.1%; in assay [2], 8.46%; in assay [3], 9.36%.

For `c1cncc(CCNCc2cccc(-c3ccc(-c4nc5ccccc5[nH]4)s3)c2)c1`, the inhibition in assay [1] is 7.99%; in assay [2] it was 7.19%; in assay [3], 4.65%.

For `COc1ccc(CCN(C)CCCN2CCC(NC(=O)c3cccc4c(=O)c5ccccc5sc34)CC2)cc1OC`, the results for the inhibition in assay [1], in assay [2] and in assay [3] were 2.6%, 1.86% and 5.63%, respectively.

`O=C(Nc1ccc(-c2ccccc2)cc1)Nc1cccc(OCCN2CCCC2)c1`: the inhibition in assay [1] amounted to 7.09%; in assay [2] it was 4.18%; in assay [3], 4%.

`CCn1c(SC)nnc1C1CCCN(CC(=O)Nc2nc3ccc(OC)cc3s2)C1` (configuration not stated): the results for the inhibition in assay [1], in assay [2] and in assay [3] were 4.48%, 3.27% and 0.77%, respectively.

Consider `O=C(Nc1ccc(-c2cccc(-c3nc4cc(F)ccc4[nH]3)c2)cc1)Nc1ccsc1`, for which the inhibition in assay [1] came out at 5.02%; in assay [2], 6.71%; in assay [3], 0.78%.

In the case of `O=C(NC1CCCCC1)N(Cc1ccc(-c2ccc(CNC3CCCC3)cc2)cc1)C1CCN(Cc2ccccc2)CC1`, the figures for the inhibition in assay [1], in assay [2] and in assay [3] were 1.76%, 3.96% and 5.15%, respectively.

As to `CCOc1cc(C(=O)NC2CC(C)(C)NC(C)(C)C2)ccc1-c1cc2cc(Cl)c(Cl)cc2[nH]1`, the inhibition is -1.95% in assay [1], -1.26% in assay [2] and -0.02% in assay [3].

Take `CC(C)NCc1cccc(-c2ccc(NC(=O)c3ccc(C#N)cc3)cc2)c1`: the inhibition in assay [1] is 14.9%; in assay [2] it was 12.1%; in assay [3] it was 10%.

Regarding `Cc1c(OC(C)C)nc2ccccc2c1C(=O)N[C@H](c1cccc(F)c1)C1CC1`, the inhibition is 0.15% in assay [1], -0.55% in assay [2] and -0.32% in assay [3].

As for `Cc1cccc2nc(-c3cccc(-c4cccc(NC(=O)c5csnn5)c4)c3)[nH]c12`, the inhibition was 4.92% in assay [1], 1.69% in assay [2] and -0.76% in assay [3].

For `CC1CCCC(C)N1C[C@@H](O)CNS(=O)(=O)c1cccc(C(F)(F)F)c1` (some centres not stated), the inhibition in assay [1] was 0.21%; in assay [2], 0.37%; in assay [3], -0.01%.

By inhibition is commonly meant the relative decrease from the control value, in per cent.
